{"source": "PubChem BioAssay AID1850", "about": "(Southern Research Specialized Biocontainment Screening …, 2009)", "note": "The whole screen tested about 310,000 compounds, of which about 1,000 (0.32%) were called active. The rule behind the calls is not given here. Only a sample is shown. Measured potencies and affinities stand elsewhere."}
{"assay": "PhoP regulon inhibitors, Salmonella typhi PhoP promoter GFP reporter, confirmatory (AID 1850);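 note: 0% = induced wells with vehicle and 100% = uninduced wells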", "conditions": "fluorescence, 4 h, at 50 µM, stronger effect = higher value"}
{"smiles": "CCOc1ccc(N(CC(=O)N2CCN(Cc3ccccc3)CC2)S(C)(=O)=O)cc1", "inhibition": "1.84% (inactive)"}
{"smiles": "COc1ccc(N2CCN(C(=O)c3ccc(CSc4ccccc4)cc3)CC2)cc1", "inhibition": "3.8% (inactive)"}
{"smiles": "CCC(=O)N1CCc2cc(S(=O)(=O)NCCC(=O)NCc3ccc(F)cc3)ccc21", "inhibition": "5.61% (inactive)"}
{"smiles": "CN(C(=O)Cc1c(C(=O)O)n(C)c2ccccc12)c1ccc(Cl)cc1", "inhibition": "-0.76% (inactive)"}
{"smiles": "CCOC(=O)C1CN(S(=O)(=O)c2ccccc2)C1", "inhibition": "-1.91% (inactive)"}
{"smiles": "CC(C)CC(NS(=O)(=O)c1cccc(C(=O)O)c1)C(=O)O", "note": "(stereo unspecified)", "inhibition": "-4.1% (inactive)"}
{"smiles": "CSc1cccc(NC(=O)c2ccccc2N(C)S(C)(=O)=O)c1", "inhibition": "3.99% (inactive)"}
{"smiles": "CCc1nnc(NC(=O)[C@@H](NC(=O)c2ccc(C(C)(C)C)cc2)C(C)C)s1", "inhibition": "-2.72% (inactive)"}
{"smiles": "COc1ccc(C(=O)NC(=S)NNC(=O)c2cnccn2)cc1OC", "inhibition": "31.3% (inactive)"}
{"smiles": "O=C(NNC(=S)NC(=O)c1cccnc1)c1ccc(F)cc1", "inhibition": "15.9% (inactive)"}
{"smiles": "O=C(NC(=S)NNC(=O)c1cnccn1)c1ccc(Cl)cc1", "inhibition": "10.3% (inactive)"}
{"smiles": "COc1cc(OC)cc(C(=O)NC(=S)NNC(=O)c2cnccn2)c1", "inhibition": "-6.65% (inactive)"}
{"smiles": "COc1cc2oc(=O)cc(C)c2c(OC)c1OC", "inhibition": "-3.26% (inactive)"}
{"smiles": "Cc1ccc(NC(=O)C2CCCN(S(=O)(=O)c3cccs3)C2)cc1", "note": "(stereo unspecified)", "inhibition": "3.27% (inactive)"}
{"smiles": "COc1ccc(N2C(N)=NC(N)=NC2(C)C)cc1", "inhibition": "2.39% (inactive)"}
{"smiles": "CCOc1ccc(N2C(N)=NC(N)=NC2(C)C)cc1", "inhibition": "-0.23% (inactive)"}
{"smiles": "COC(=O)c1ccc(CNC(=O)COC(=O)Cc2ccsc2)cc1", "inhibition": "8.65% (inactive)"}
{"smiles": "O=C(Nc1ccc(F)cc1)c1sc(Cl)nc1-c1ccccc1", "inhibition": "-0.89% (inactive)"}
{"smiles": "O=C(/C=C/c1ccccc1O)c1ccco1", "inhibition": "8.77% (inactive)"}
{"smiles": "O=C(/C=C/c1ccc(Br)cc1)c1ccco1", "inhibition": "2.45% (inactive)"}
{"smiles": "COc1ccc(/C=C/C(=O)Oc2ccc(C)cc2)cc1", "inhibition": "-5.85% (inactive)"}
{"smiles": "Cc1ccc(-c2cc(-c3ccc(C)cc3)[n+](C)o2)cc1", "inhibition": "-2.37% (inactive)"}
{"smiles": "CCOc1cccc(CN(C)CC2CCCN(CCc3ccc(Cl)cc3)C2)c1O", "note": "(stereo unspecified)", "inhibition": "-8.67% (inactive)"}
{"smiles": "CN(Cc1ccccc1OCCO)CC1CCCN(CCc2ccc(Cl)cc2)C1", "note": "(stereo unspecified)", "inhibition": "0.25% (inactive)"}
{"smiles": "O=C(Nc1c(C(=O)N2CCOCC2)cnn1-c1ccccc1)c1cccc(F)c1", "inhibition": "-2.99% (inactive)"}
{"smiles": "Cc1ccc2nc(N(CCN3CCOCC3)C(=O)CCS(=O)(=O)c3ccccc3)sc2c1", "inhibition": "0.17% (inactive)"}
{"smiles": "COc1cnc(-c2ccccn2)[nH]c1=O", "inhibition": "-0.99% (inactive)"}
{"smiles": "O=c1[nH]c(-c2ccccn2)nc2ccccc12", "inhibition": "-0.6% (inactive)"}
{"smiles": "O=C(NC1CCCC1)C(c1ccccn1)N(C(=O)c1csnn1)c1ccccc1Br", "note": "(stereo unspecified)", "inhibition": "5.15% (inactive)"}
{"smiles": "CCN(CC)CCNC(=O)CNC(=O)c1nn(-c2ccc(OC)c(OC)c2)c(=O)c2ccccc12", "inhibition": "-2.16% (inactive)"}
{"smiles": "CC(=O)c1cc(C)ccc1OC(=O)c1ccncc1", "inhibition": "-3.27% (inactive)"}
{"smiles": "CN1CCC2(CC1)N=C(c1ccc(F)cc1)C(=S)N2C(=O)c1ccc(C(C)(C)C)cc1", "inhibition": "17.9% (inactive)"}
{"smiles": "CN1CCC2(CC1)N=C(c1ccc(F)cc1)C(=S)N2C(=O)c1ccccc1", "inhibition": "-2.67% (inactive)"}
{"smiles": "O=C(O)c1ccc(S(=O)(=O)Nc2ccc3c(c2)OCCO3)cc1", "inhibition": "-5.88% (inactive)"}
{"smiles": "CCCC(=O)Nc1ccc(C(=O)NNC(=O)COc2ccc(Br)c(C)c2)cc1", "inhibition": "-2.62% (inactive)"}
{"smiles": "O=c1[nH]cc(-c2ccccc2)c(=O)[nH]1", "inhibition": "2.03% (inactive)"}
{"smiles": "O=c1[nH]cc(O)c(=O)[nH]1", "inhibition": "6.55% (inactive)"}
{"smiles": "COC(=O)CN1C2=NCCCN2c2ccccc21", "inhibition": "6.91% (inactive)"}
{"smiles": "Cc1sc2ccccc2[n+]1CC(=O)c1ccccc1", "inhibition": "-4.52% (inactive)"}
{"smiles": "Cc1sc2cc3c(c(C(=O)c4ccccc4)[n+]2c1C)-c1cccc2cccc-3c12", "inhibition": "-9.84% (inactive)"}
{"smiles": "O=C(OCc1ccc(COC(=O)c2cccnc2Cl)cc1)c1cccnc1Cl", "inhibition": "-8.94% (inactive)"}
{"smiles": "CCOc1ccc(OCC(=O)N2CCOCC2)cc1", "inhibition": "-0.13% (inactive)"}
{"smiles": "CCn1ccc(=O)c2cc3c(cc21)OCO3", "inhibition": "-2.2% (inactive)"}
{"smiles": "CCn1cc(C(=O)NCCC(=O)OC)c(=O)c2cc3c(cc21)OCO3", "inhibition": "2.1% (inactive)"}
{"smiles": "CCOC(=O)c1cn(CC)c2cc3c(cc2c1=O)OCO3", "inhibition": "2.61% (inactive)"}
{"smiles": "CCn1nc(C(=O)N2CCN(Cc3ccc4c(c3)OCO4)CC2)c2ccccc2c1=O", "inhibition": "-11.3% (inactive)"}
{"smiles": "O=C(Nc1ccccc1C(F)(F)F)N1CCN(c2ccccn2)CC1", "inhibition": "5.82% (inactive)"}
{"smiles": "O=C(C1CC(c2ccccc2O)=NO1)N1CCc2ccccc2C1", "note": "(stereo unspecified)", "inhibition": "-3.18% (inactive)"}
{"smiles": "O=C(C[n+]1cccc(CNC(=O)c2ccc(OC(F)F)cc2)c1)Nc1cccc(C(F)(F)F)c1", "inhibition": "1.69% (inactive)"}
{"smiles": "O=C(C[n+]1cccc(CNC(=O)c2ccc(OC(F)F)cc2)c1)Nc1ccc(F)cc1", "inhibition": "-3.3% (inactive)"}
{"smiles": "O=C(COC(=O)C1=COCCO1)Nc1ccc(F)cc1", "inhibition": "2.51% (inactive)"}
{"smiles": "Cc1ccc(SCC(=O)Nc2ccc3c(c2)C(=O)NC3=O)cc1", "inhibition": "5.23% (inactive)"}
{"smiles": "Oc1ccc(C23CC4CC(CC(C4)C2)C3)cc1O", "inhibition": "0.69% (inactive)"}
{"smiles": "Oc1ccccc1CNCC12CC3CC(CC(C3)C1)C2", "inhibition": "6.43% (inactive)"}
{"smiles": "C=CCNC(=O)c1cccc(OC2CCN(CC(C)(C)C)CC2)c1", "inhibition": "-1.47% (inactive)"}
{"smiles": "O=C(Nc1cccc(S(=O)(=O)N2CCCC2)c1)c1ccncc1", "inhibition": "-14.8% (inactive)"}
{"smiles": "Nc1c(Cl)ncnc1N/N=C/c1ccncc1", "inhibition": "5.13% (inactive)"}
{"smiles": "Nc1c(Cl)ncnc1N/N=C/c1ccc2ccccc2n1", "inhibition": "8.37% (inactive)"}
{"smiles": "O=C(C[n+]1cc(Br)cc2ccccc21)c1ccccc1", "inhibition": "22% (inactive)"}
{"smiles": "O=C(C[n+]1cc(Br)cc2ccccc21)c1ccc(Br)cc1", "inhibition": "5.62% (inactive)"}
{"smiles": "CCCNC(=O)CSc1nnc(-c2ccc(F)cc2)o1", "inhibition": "-7.43% (inactive)"}
{"smiles": "CC1CN(CC(O)COc2ccc(C#N)cc2)CCN1CC(O)COc1ccc(C#N)cc1", "note": "(stereo unspecified)", "inhibition": "9.68% (inactive)"}
{"smiles": "O=C(Cc1cccs1)Nc1cccc([N+](=O)[O-])c1", "inhibition": "0.05% (inactive)"}
{"smiles": "O=C(Nc1cccc([N+](=O)[O-])c1)Nc1cccc([N+](=O)[O-])c1", "inhibition": "1.71% (inactive)"}
{"smiles": "CN(C)S(=O)(=O)c1cccc(-c2csc(=Nc3ccccc3)n2CCCN2CCOCC2)c1", "inhibition": "4.21% (inactive)"}
{"smiles": "Cc1ccc(C(=O)c2no[n+]([O-])c2C(=O)c2ccc(C)cc2)cc1", "inhibition": "19.9% (inactive)"}
{"smiles": "COc1ccc(C(=O)c2no[n+]([O-])c2C(=O)c2ccc(OC)cc2)cc1", "inhibition": "21.3% (inactive)"}
{"smiles": "O=C(NCCN1CCOCC1)c1ccc2c(c1)N(Cc1c(F)cccc1Cl)C(=O)c1ccccc1S2", "inhibition": "-4.77% (inactive)"}
{"smiles": "CCc1nnc(NC(=O)c2cccc(S(=O)(=O)N3CCc4ccccc43)c2)s1", "inhibition": "-12.3% (inactive)"}
{"smiles": "Oc1c(Cl)cc(Cl)cc1/C=N/c1ncn[nH]1", "inhibition": "3.2% (inactive)"}
{"smiles": "Oc1c(Br)cccc1/C=N/c1ncn[nH]1", "inhibition": "-5.35% (inactive)"}
{"smiles": "O=[N+]([O-])C(=C1Nc2ccccc2N1)/C(Cl)=C(/Cl)Br", "inhibition": "-3.57% (inactive)"}
{"smiles": "O=[N+]([O-])C(=C1Nc2ccccc2N1)C(Cl)=C(Cl)Cl", "inhibition": "-0.56% (inactive)"}
{"smiles": "Cc1ccc(S(=O)(=O)NCCC(=O)Nc2ccncc2)cc1C", "inhibition": "9.54% (inactive)"}
{"smiles": "COCCNC(=O)C1CC(c2ccc(F)cc2)=NO1", "note": "(stereo unspecified)", "inhibition": "-13.4% (inactive)"}
{"smiles": "Cc1ccc(S(=O)(=O)N2CCCC2C(=O)NCc2ccccc2F)cc1", "note": "(stereo unspecified)", "inhibition": "-7.81% (inactive)"}
{"smiles": "CCN(CC)CCCn1c2c(c(SCC(=O)Nc3ccc4c(c3)OCCO4)nc1=O)CCC2", "inhibition": "11.9% (inactive)"}
{"smiles": "Cc1ccsc1CN(C)C(=O)CCc1nnc(COc2ccccc2)o1", "inhibition": "-5.48% (inactive)"}
{"smiles": "Cc1[nH]n(-c2ccccc2)c(=O)c1/C=N/NC(=O)COc1ccccc1[N+](=O)[O-]", "inhibition": "-5.18% (inactive)"}
{"smiles": "Cc1ccc(OCC(=O)N/N=C\\c2c(C)n(C)c3ccccc23)c([N+](=O)[O-])c1", "inhibition": "-4.6% (inactive)"}
{"smiles": "COCCNC(=O)c1onc(CS(=O)(=O)c2cc(C)cc(C)c2)c1C(=O)NCCOC", "inhibition": "5.4% (inactive)"}
{"smiles": "O=C(NCc1ccc2c(c1)OCO2)c1cccc([N+](=O)[O-])c1", "inhibition": "-1.83% (inactive)"}
{"smiles": "COc1ccc(/C=C2/C(=O)N(c3nc4ccccc4s3)N=C2CSc2ccc(Cl)cc2)cc1", "inhibition": "3.84% (inactive)"}
{"smiles": "CC(C)N1CCc2c(sc(NC(=O)c3ccc([N+](=O)[O-])o3)c2C(N)=O)C1", "inhibition": "-4.77% (inactive)"}
{"smiles": "NC(=O)c1c(NC(=O)c2ccc([N+](=O)[O-])o2)sc2c1CCCC2", "inhibition": "-5.17% (inactive)"}
{"smiles": "Cn1c(=O)cc(OCCCC(=O)NCc2cccnc2)c2ccccc21", "inhibition": "0.57% (inactive)"}
{"smiles": "COc1ccccc1N1C(=O)c2cccnc2C1=O", "inhibition": "-1.48% (inactive)"}
{"smiles": "CCc1ccc(/C=C/C(=O)c2cc(Br)ccc(=O)c2O)cc1", "inhibition": "-13.9% (inactive)"}
{"smiles": "Cc1cccc(/C=C/C(=O)c2cc(Br)ccc(=O)c2O)c1", "inhibition": "4.56% (inactive)"}
{"smiles": "CCOC(=O)C1(CC)CC(CSc2nc3ccccc3[nH]2)OC1=O", "note": "(stereo unspecified)", "inhibition": "5.22% (inactive)"}
{"smiles": "O=C(O)c1cccnc1Sc1ccccc1Cl", "inhibition": "-7.16% (inactive)"}
{"smiles": "c1ccc(CN2CCN(Cc3c[nH]c4ccccc34)CC2)cc1", "inhibition": "1.99% (inactive)"}
{"smiles": "Clc1ccccc1N1CCN(Cc2c[nH]c3ccccc23)CC1", "inhibition": "-13.8% (inactive)"}
{"smiles": "Nc1ccccc1SC(C[N+](=O)[O-])c1ccccc1", "note": "(stereo unspecified)", "inhibition": "15.4% (inactive)"}
{"smiles": "Nc1ccc(Sc2ccc([N+](=O)[O-])cc2)cc1", "inhibition": "-7.65% (inactive)"}
{"smiles": "COc1cc(/C=N/NC(=O)c2ccncc2)ccc1Oc1ccc([N+](=O)[O-])cn1", "inhibition": "4.23% (inactive)"}
